MITF TRPM1 HTS: activators of MITF-driven TRPM1 promoter activity in SK-MEL-5 cells | AID 588334 | activation, % at 12.5 µM | actives 0.75% (n = 300,000) | SK-MEL-5 TRPM1-promoter luciferase, 24 h; % of positive control, neutral wells = 0;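 active = mean activation of at least 80% with every replicate also reaching 80%; inconclusive = mean reaches 80% but some replicate falls short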
Glyco luc inh: N-linked glycosylation inhibition. D54 ERlucT glycosylation luciferase reporter, 24 h; percent of 100 nM tunicamycin response. reporter increase, % at 12.5 µM. actives 0.23% (n = 360,000);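 active = mean luciferase reporter signal, scaled so untreated is 0 and the glycosylation-blocking control 100, at or above a set limit in every replicate; inconclusive = mean reaches the limit but not every replicate does; inactive = mean below the limit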;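 also: luciferase carries N-glycosylation sites so blocking glycosylation raises the light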
PvdQ acylase: blocks Pseudomonas aeruginosa PvdQ acylase activity; purified PvdQ acylase, fluorescence plate reader; inhibition, % at 10 µM; actives 0.063% (n = 340,000); in the data active = inhibition above about 30%, passing the limit was not always enough; inconclusive = no clear call, values can overlap the other calls
Wnt bcat act: Wnt/beta-catenin pathway activation. Wnt/beta-catenin reporter cell assay, activator, plate reader. activation, % at 9.35 µM. actives 1.2% (n = 300,000); in the data active = activation above about 30%, passing the limit was not always enough; inconclusive = no clear call, values can overlap the other calls
Vif imaging: blocks HIV Vif function; inhibition, % at 7.49 µM; HEK293T cells, Vif self-association by quenched fluorescence, imaging, 24 h; actives 0.35% (n = 340,000); AID 602346; in the data active = inhibition above about 50%, passing the limit was not always enough; inconclusive = no clear call, values can overlap the other calls; inactive = below about 31%
esBAF inh: inhibitors of esBAF chromatin remodeling in mouse ES cells. reporter increase, % at 12.5 µM. actives 2% (n = 350,000). Bmi1-luciferase knock-in reporter, 24 h; 100% = twice the neutral-well signal; in the data active = activation above about 40%; inconclusive = no clear call, values can overlap the other calls;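 also: a rise in the Bmi1 reporter signal indicates esBAF inhibition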
Hits are given with their value; – = inactive; ? = inconclusive; · = not tested or not shown. Only some compounds are listed: those with a hit (about 2.9% of all), similar ones and a draw of the others.

SMILES | MITF TRPM1 HTS | Glyco luc inh | PvdQ acylase | Wnt bcat act | Vif imaging | esBAF inh
C[C@@H]1CN([C@H](C)CO)C(=O)c2cccc(NS(=O)(=O)c3ccccc3)c2O[C@H]1CN(C)S(=O)(=O)c1ccc(Cl)cc1 | · | · | · | · | · | –
Cn1cc(SCC(=O)Nc2nccs2)c2ccccc21 | · | – | – | – | – | 68
COc1ccc2c(c1)CCc1c(C(=O)NCC(C)C)noc1-2 | 109.1 | – | – | 53.0 | – | –
Cc1c(-c2ccc(Br)cc2)[n+](=O)c2c(n1[O-])CCCCC2 | · | – | – | 36 | – | ·
N#CC(=C1CCCC1)c1nc(-c2ccccc2O)cs1 | – | – | – | · | – | ·
O=C(c1cccc([N+](=O)[O-])c1)N1CC2C3C=CC(C3)C2C1 (stereo unspecified) | – | – | 43 | – | – | –
COc1cc(OC)cc(-c2nc3cc(C)ccc3o2)c1 | – | – | – | 57 | – | 45
CC(C)CC#Cc1cnc2c(c1)C(=O)N([C@H](C)CO)C[C@@H](C)[C@H](CN(C)C(=O)C1CCOCC1)O2 | · | · | · | · | · | –
CCOc1ccc(/C=N/O)cc1 | – | – | – | – | · | –
O=C(NCC1COc2ccccc2O1)c1ccc(Br)s1 (stereo unspecified) | – | – | – | – | – | 42
Cc1noc(C)c1S(=O)(=O)Nc1ccc2c(c1)C(=O)N([C@@H](C)CO)C[C@@H](C)[C@@H](CN(C)Cc1ccc3c(c1)OCO3)OCCCC[C@@H](C)O2 | · | · | · | · | · | –
Cc1ccc2oc(-c3cccc(NC(=O)C4CCCO4)c3)nc2c1 (stereo unspecified) | – | – | – | · | – | 79
Cc1ccccc1-c1cnc2c(c1)C(=O)N([C@H](C)CO)C[C@H](C)[C@@H](CN(C)Cc1cncnc1)O2 | · | · | · | · | · | –
O=C(NCCc1c[nH]c2ccccc12)c1cnc2sccn2c1=O | – | – | – | – | – | 76
CCCC#Cc1cnc2c(c1)C(=O)N([C@@H](C)CO)C[C@H](C)[C@@H](CN(C)C(=O)Nc1c(C)noc1C)O2 | · | · | · | · | · | –
O=c1c2ccccc2nc(SCc2nnc(-c3ccccc3Br)o2)n1-c1ccccc1 | – | – | – | – | – | –
CO[C@H]1CN(C)C(=O)c2cc(NC(=O)Nc3ccc(F)cc3)ccc2OC[C@H](C)NC[C@@H]1C | · | · | · | · | · | –
CCN(CC)CCNC(=O)C12CC3CC(C)(CC(C)(C3)C1)C2 | – | – | – | · | 68 | –
COc1cccc(-c2nnc(NC(=O)c3cccs3)s2)c1 | – | – | – | – | – | ·
COCC(=O)Nc1ccc2c(c1)C(=O)N(C)[C@@H]1CC[C@@H](CC(=O)NC3CCCC3)O[C@@H]1CO2 | · | · | · | · | · | –
COc1ccc(-c2cc(-c3cc(F)ccc3O)[nH]n2)cc1OC | 100 | – | – | – | – | ?
COc1ccc(NC(=O)c2cc3sccc3n2Cc2ccc(F)cc2)cc1OC | – | – | – | – | · | 65
CC(C)(C)Cc1nnc(NC(=O)c2ccc3c(c2)OCO3)s1 | – | – | – | – | – | 46
Cc1c(C(=O)Nc2cccnc2Cl)oc2ccccc12 | – | – | – | – | – | 47.9
CC(=O)Nc1sc(C)c(C)c1C(=O)OCCOc1ccccc1 | – | – | – | – | – | 55.3
SMILES | MITF TRPM1 HTS | Glyco luc inh | PvdQ acylase | Wnt bcat act | Vif imaging | esBAF inh
CC(C)NC(=O)N1C[C@H]2[C@@H](c3ccccc31)[C@H](CO)N2C(=O)c1ccncc1 | · | · | · | · | · | –
C[C@@H]1CN([C@H](C)CO)C(=O)c2cc(NC(=O)Cc3ccccc3)ccc2O[C@H]1CN(C)C(=O)Nc1ccc(F)cc1 | · | · | · | · | · | –
O=c1ncn(-c2cccc(Cl)c2)c2ccccc12 | – | – | – | 44 | – | ·
O=C(NCCc1nnc2ccccn12)c1cccs1 | – | – | – | – | – | –
O=C(Nc1cccc(-c2cn3cccnc3n2)c1)c1ccco1 | – | – | – | – | – | –
CCCNC(=O)N(C)C[C@@H]1Oc2cc(-c3ccccc3F)ccc2S(=O)(=O)N([C@H](C)CO)C[C@@H]1C | · | · | · | · | · | –
Cc1csc(NC(=O)CSc2nc3sc(C)c(C)c3c(=O)[nH]2)n1 | · | – | – | – | – | –
Clc1ccc(-c2ccc(SCc3ccccn3)nn2)cc1 | 116 | – | – | 36 | – | 51
COc1ccc2nc(NC(=O)C3CCN(C(=O)c4ccco4)CC3)sc2c1 | · | – | – | – | – | 53.4
O=c1c(Br)ccc(Br)cc1Br | – | – | – | – | 168 | –
CCN(CC)c1ccc(NC(=O)/C=C\c2ccccc2Cl)cc1 | 95.9 | – | – | · | – | –
O=C(Nc1ccc(F)cc1)N[C@@H]1CC[C@@H](CC(=O)N2CCCCC2)O[C@H]1CO | · | · | · | · | · | –
C[C@@H]1CCCCO[C@H](CN(C)C(=O)C2CCCCC2)[C@H](C)CN([C@H](C)CO)C(=O)c2cc(NC(=O)CCC(F)(F)F)ccc2O1 | · | · | · | · | · | –
CC(C)c1ccc(NC(=O)c2cccc(Br)c2)cc1 | – | – | – | 56 | – | ·
Nn1c(SCc2ccccc2F)nnc1-c1ccccn1 | · | – | · | 41.0 | – | ·
Cc1cnc(C(=O)Nc2nnc(C)s2)cn1 | – | – | – | – | – | ·
CC1=CC(C)(C)N=C(Nc2ccc(C)cc2)S1 | – | – | – | – | – | 46
CO[C@H]1CN(C)C(=O)c2cc(NS(C)(=O)=O)ccc2OC[C@@H](C)N(C(=O)C2CCC2)C[C@@H]1C | · | · | · | · | · | –
O=C1c2cccc3cccc(c23)C(=O)N1CCN1CCN(CC(O)COc2ccccc2)CC1 (stereo unspecified) | – | – | – | – | – | –
Cc1ccc2oc3ccccc3c(=O)c2c1 | 101 | – | – | – | – | 62
CC(CC(=O)Nc1nc2ccccc2[nH]1)n1ccnc1 (stereo unspecified) | – | – | – | – | – | –
O=C(N[C@@H]1CC[C@@H](CCNC(=O)C2CCC2)O[C@H]1CO)c1ccccn1 | · | · | · | · | · | –
O=C(C[C@H]1CC[C@@H]2[C@H](COC[C@@H](O)CN2C(=O)c2ccncc2)O1)NCc1cccc(F)c1 | · | · | · | · | · | –
O=C(Nc1ccc(N2CCOCC2)cc1)c1ccc2ncsc2c1 | – | – | – | – | – | –
O=C(Nc1ccc(NC(=O)c2ccco2)nc1)c1cccnc1 | – | – | – | – | – | ·
SMILES | MITF TRPM1 HTS | Glyco luc inh | PvdQ acylase | Wnt bcat act | Vif imaging | esBAF inh
Nc1cccc(C(=O)OCC(=O)c2ccccc2)c1 | – | – | – | 39.6 | – | ·
Cn1cc(Cl)c(C(=O)Nc2nc3ccc(Cl)cc3s2)n1 | – | – | – | · | – | 112
CC(=O)Nc1ccc(S(=O)(=O)NCC(=O)OCC(=O)NC23CC4CC(CC(C4)C2)C3)cc1 | – | – | – | · | 75 | –
C[C@H]1CN([C@@H](C)CO)C(=O)c2cccc(NC(=O)Nc3cccc4ccccc34)c2O[C@H]1CN(C)Cc1ccc(Oc2ccccc2)cc1 | · | · | · | · | · | –
Cc1ccc(NC(=O)c2cccc(N3C(=O)C4C5CCC(C5)C4C3=O)c2)c(C)c1 (stereo unspecified) | – | – | – | – | · | ·
C[C@H](CO)N1C[C@H](C)[C@H](CN(C)Cc2ccc(C(=O)O)cc2)Oc2ncc(C#CCN(C)C)cc2C1=O | · | · | · | · | · | –
COCC(=O)N(C)C[C@H]1Oc2ncc(-c3ccc(F)cc3)cc2C(=O)N([C@@H](C)CO)C[C@@H]1C | · | · | · | · | · | –

High-throughput results: PubChem, Broad Institute
